# The supplement of paper PMC6555819
# System: LXRa homodimer (NR concentration 270 nM)
# Assay: PBM binding z-score (relative to random genomic background probes); higher = stronger binding; sequences stand for … in GC…GCGATTGACAGCGTAGAATGAAGG
# In short: (§1)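 Ligand-free nuclear receptor dimers were bound for 1 h to custom Agilent 4×180K protein-binding microarrays. Detection used antibodies against each partner (one per run). Binding z-scores rest on regression-normalized fluorescence, with random background probes as the reference.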
row,Sequence,PBM binding z-score
1,CTATGTAGGTTAAGGGGGTTATTCAGTTTGAAAG,1.14
2,TCGAGTAGGTTACGGAGGCATTCAGGGATGAAGA,-0.597
3,CTATGTAGGTTAAGCGGGTCATTCAGTTTGAAAG,0.655
4,CGATGTAGGTTAAGGGGGTCATTCAGTTTGAAAG,3.53
5,CTATGTAGGTTAAGGGGGCCATTCAGTTTGAAAG,0.578
6,CTATGCAGGTTAAGGGGGTCATTCAGTTTGAAAG,3
7,TCGAGTAGGTTACTGGGGCATTCAGGGATGAAGA,-0.186
8,CCGACTAGGTTACGAGGGGGCATTCAGTGCGAAT,1.82
9,CCGAGTAGGTTACGAGGGGGCATTCGGTGCGAAT,1.42
10,TCGAGTAGGTTACGGGGGCATTCAGGGATGAAGA,0.777
11,TCGAGTAGGTTACGGGGGCATTAAGGGATGAAGA,0.404
12,CAATGTAGGTTAAGGGGGTCATTCAGTTTGAAAG,3.82
13,CTATGTAGGTTAATGGGGTCATTCAGTTTGAAAG,3.46
14,CCGAGTAGGTTACGAGGCGGCATTCAGTGCGAAT,-0.363
15,CCGAGTAGGTTACGAGGGCGCATTCAGTGCGAAT,-0.35
16,CTATGTAGGTGAAGGGGGTCATTCAGTTTGAAAG,1.53
17,TCTAGTAGGTTACGGGGGCATTCAGGGATGAAGA,1.27
18,CCGAGTAAGTTACGAGGGGGCATTCAGTGCGAAT,0.71
19,CTATGTAGGGTAAGGGGGTCATTCAGTTTGAAAG,2.41
20,CTATGTAGGTTAAAGGGGTCATTCAGTTTGAAAG,4.18

row,Sequence,PBM binding z-score
1,CTCTGTAGGTTAAGGGGGTCATTCAGTTTGAAAG,3.51
2,TCGAGTAGGTTACGGGGGCATTGAGGGATGAAGA,0.404
3,CCGAGTAGGTAACGAGGGGGCATTCAGTGCGAAT,0.734
4,CTATTTAGGTTAAGGGGGTCATTCAGTTTGAAAG,2.76
5,CTATGTAGGTTCAGGGGGTCATTCAGTTTGAAAG,4.57
6,TCGAGTAGGTTACGGGCGCATTCAGGGATGAAGA,-0.293
7,CTATGTACGTTAAGGGGGTCATTCAGTTTGAAAG,2.68
8,CCGAGTAGGTTCCGAGGGGGCATTCAGTGCGAAT,1.32
9,CTATGTAGGTTAAGGGGGTCATTTAGTTTGAAAG,3.42
10,CCGATTAGGTTACGAGGGGGCATTCAGTGCGAAT,1.59
11,CTATGTAGGTTAACGGGGTCATTCAGTTTGAAAG,2.97
12,TCGAGTAGGTTACGGGGGCATCCAGGGATGAAGA,0.293
13,CCGAGTAGGTTATGAGGGGGCATTCAGTGCGAAT,1.95
14,CCGAGTAGGTCACGAGGGGGCATTCAGTGCGAAT,1.59
15,TCGAGTAGGTTACGCGGGCATTCAGGGATGAAGA,-0.0246
16,CCGCGTAGGTTACGAGGGGGCATTCAGTGCGAAT,1.61
17,CTATGTAGGTTAAGGGGTTCATTCAGTTTGAAAG,2.34
18,CCGAGTAGGTTACGATGGGGCATTCAGTGCGAAT,-0.148
19,TCGAGTAGGTTACGGGGTCATTCAGGGATGAAGA,1.76

# System: LXRb:RXRa (NR concentration 270 nM, RXRa partner concentration 90 nM)
# Assay: as above
# In short: as §1
row,Sequence,PBM binding z-score
1,CTATGTAGGTTAAGGGGGTTATTCAGTTTGAAAG,5.09
2,TCGAGTAGGTTACGGAGGCATTCAGGGATGAAGA,0.121
3,CTATGTAGGTTAAGCGGGTCATTCAGTTTGAAAG,2.56
4,CGATGTAGGTTAAGGGGGTCATTCAGTTTGAAAG,6.23
5,CTATGTAGGTTAAGGGGGCCATTCAGTTTGAAAG,4.2
6,CTATGCAGGTTAAGGGGGTCATTCAGTTTGAAAG,6.31
7,TCGAGTAGGTTACTGGGGCATTCAGGGATGAAGA,0.462
8,CCGACTAGGTTACGAGGGGGCATTCAGTGCGAAT,6.19
9,CCGAGTAGGTTACGAGGGGGCATTCGGTGCGAAT,6.21
10,TCGAGTAGGTTACGGGGGCATTCAGGGATGAAGA,5.02
11,TCGAGTAGGTTACGGGGGCATTAAGGGATGAAGA,4.64
12,CAATGTAGGTTAAGGGGGTCATTCAGTTTGAAAG,6.46
13,CTATGTAGGTTAATGGGGTCATTCAGTTTGAAAG,5.41
14,CCGAGTAGGTTACGAGGCGGCATTCAGTGCGAAT,-0.1
15,CCGAGTAGGTTACGAGGGCGCATTCAGTGCGAAT,0.425
16,CTATGTAGGTGAAGGGGGTCATTCAGTTTGAAAG,5.87
17,TCTAGTAGGTTACGGGGGCATTCAGGGATGAAGA,5.76
18,CCGAGTAAGTTACGAGGGGGCATTCAGTGCGAAT,3.69
19,CTATGTAGGGTAAGGGGGTCATTCAGTTTGAAAG,6.36
20,CTATGTAGGTTAAAGGGGTCATTCAGTTTGAAAG,5.82

row,Sequence,PBM binding z-score
1,CTCTGTAGGTTAAGGGGGTCATTCAGTTTGAAAG,6.33
2,TCGAGTAGGTTACGGGGGCATTGAGGGATGAAGA,4.67
3,CCGAGTAGGTAACGAGGGGGCATTCAGTGCGAAT,4.7
4,CTATTTAGGTTAAGGGGGTCATTCAGTTTGAAAG,6.33
5,CTATGTAGGTTCAGGGGGTCATTCAGTTTGAAAG,6.31
6,TCGAGTAGGTTACGGGCGCATTCAGGGATGAAGA,-0.159
7,CTATGTACGTTAAGGGGGTCATTCAGTTTGAAAG,6.5
8,CCGAGTAGGTTCCGAGGGGGCATTCAGTGCGAAT,4.15
9,CTATGTAGGTTAAGGGGGTCATTTAGTTTGAAAG,6.37
10,CCGATTAGGTTACGAGGGGGCATTCAGTGCGAAT,6.42
11,CTATGTAGGTTAACGGGGTCATTCAGTTTGAAAG,5.87
12,TCGAGTAGGTTACGGGGGCATCCAGGGATGAAGA,4.73
13,CCGAGTAGGTTATGAGGGGGCATTCAGTGCGAAT,6.27
14,CCGAGTAGGTCACGAGGGGGCATTCAGTGCGAAT,6.56
15,TCGAGTAGGTTACGCGGGCATTCAGGGATGAAGA,-0.00737
16,CCGCGTAGGTTACGAGGGGGCATTCAGTGCGAAT,6.37
17,CTATGTAGGTTAAGGGGTTCATTCAGTTTGAAAG,3.8
18,CCGAGTAGGTTACGATGGGGCATTCAGTGCGAAT,3.71
19,TCGAGTAGGTTACGGGGTCATTCAGGGATGAAGA,5.33
